High-throughput results: PubChem, National Center for Advancing Translational Sciences (NCATS)
Most compounds without a hit are left out; they make up all but 3% or so of the library.
TbPYK inhibitor – T. brucei pyruvate kinase inhibition. TbPYK enzyme, Kinase-Glo Plus ATP luminescence, 45 min. Q57TT1. Potency, µM (doses to about 76.8 µM), actives largely listed as inhibitors. 410,000 compounds, 0.12% hits. AID 624173; also: nearly all actives have a fitted effect of over 50% in size
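Assay buffer: 50 mM TEA pH 7.2, 100 mM KCl, 10 mM MgCl2, 0.05% BSA, 0.01% Tween-20. Pyruvate kinase from T. brucei plus substrate met compound, then ADP (130 uM final). Luminescence was read post 45 min RT.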
LmPK inhibitor – blocks Leishmania mexicana pyruvate kinase activity; purified LmPK, Kinase-Glo ATP luminescence, 1 h; Potency, µM (top dose mostly 57.5 µM), usual class: inhibitors; 290,000 compounds, 0.37% hits; AID 1721
Target sequence (Q27686 whole entry, looked up): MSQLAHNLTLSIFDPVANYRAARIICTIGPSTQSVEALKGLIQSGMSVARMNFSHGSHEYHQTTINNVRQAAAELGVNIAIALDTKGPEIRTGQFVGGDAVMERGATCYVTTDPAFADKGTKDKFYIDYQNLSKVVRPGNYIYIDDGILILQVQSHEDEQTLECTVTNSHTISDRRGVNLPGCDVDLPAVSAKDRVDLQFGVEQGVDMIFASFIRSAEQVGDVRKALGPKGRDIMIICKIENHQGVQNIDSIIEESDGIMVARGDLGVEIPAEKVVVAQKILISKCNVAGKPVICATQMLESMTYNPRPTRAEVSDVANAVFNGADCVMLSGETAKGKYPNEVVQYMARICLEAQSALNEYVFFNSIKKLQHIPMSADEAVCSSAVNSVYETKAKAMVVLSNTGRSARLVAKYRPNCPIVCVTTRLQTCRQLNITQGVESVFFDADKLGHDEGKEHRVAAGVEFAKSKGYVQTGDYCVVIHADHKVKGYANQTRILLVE
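Purified LmPK (0.1 nM) with 0.5 mM PEP and 0.1 mM ADP in imidazole buffer pH 7.2 with MgCl2/KCl, 1 h at room temperature. ATP formed was read by luciferase luminescence and normalized to no-enzyme and uninhibited controls.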
Sm TGR inh – S. mansoni TGR enzyme inhibition; Q962Y6; purified TGR, DTNB reduction, TNB absorbance 405 nm; Potency, µM (highest dose often 114 µM), usual class: inhibitors; 360,000 compounds, 3% hits; AID 485364; also: nearly all actives have a fitted effect of over 60% in size
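TGR 20 nM + NADPH 100 uM (dispensed conc.), cpd preinc 15 min RT; start with NADPH (500 uM addition) then DTNB (15 mM addition). Kinetic TNB absorbance, 405 nm filter. Four-parameter Hill fit across titration.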
RE007 growth inh – less growth of the S. pombe RE007 Vpr strain; S. pombe RE007 Vpr strain, BacTiter-Glo ATP luminescence, 24 h; Potency, µM (doses to about 92.2 µM), most hits filed as inhibitors; 360,000 compounds, 0.21% hits; active = well fitted falling curve with a large enough effect; inconclusive = small, poorly fitted or top-dose-only effect; inactive = no such curve, though single readings can be large or run the other way; also: nearly all actives have a fitted effect of over 50% in size
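Fission yeast RE007 carrying one integrated HIV-1 vpr copy, seeded at OD 0.01 in PMG+AL medium with 23 nL pinned compound. Grown 24 h at 30 degrees; viability read by BacTiter-Glo luminescence after 5 min.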
Each line names hits and unclear results; the compound was inactive in the other large screens. Unless noted, calls follow the shape of the dose curve; as a rule, active = well fitted curve in the direction sought with a large enough effect; inconclusive = small, poorly fitted or top-dose-only effect, or another doubt; inactive = no such curve, though single readings can be large; an effect the other way counts as inactive or inconclusive.

S=c1[nH]nc(-c2cccc3ccccc23)n1-c1cccnc1	TbPYK inhibitor inconclusive, LmPK inhibitor 12.6µM
NC(=S)NNc1c(F)c(F)c(F)c(F)c1F	Sm TGR inh 40µM, RE007 growth inh inconclusive
O=C(C1=C[C@H](c2ccc(Br)cc2)C[C@H](OCCCCO)O1)N1CCN(Cc2ccccc2)CC1	Sm TGR inh 35µM
Cc1ccc(C)c(NS(=O)(=O)c2ccc3oc(=O)c4ncn(C)c4c3c2)c1	none (no result: LmPK inhibitor, RE007 growth inh)
O=C1NC(=O)N(Cc2ccccc2Cl)C(=O)/C1=C/N1CCOCC1	Sm TGR inh 3.5µM
CC(C)c1ccc(N2C(=O)N(Cc3ccccc3Cl)c3ccccc3S2(=O)=O)cc1	none (no result: LmPK inhibitor, RE007 growth inh)
COc1ccccc1CNC(=O)c1ccc2c(=O)n3c(nc2c1)CCCCC3	none
N#Cc1c(N)n(-c2ccc(N)cc2)c2nc3ccccc3nc12	none
COc1cc(OC)cc(C(=O)NCc2n[nH]c(=S)n2-c2ccccc2OC)c1	TbPYK inhibitor 11.2µM, LmPK inhibitor inconclusive
CN(C)S(=O)(=O)c1cccc(NC(=S)Nc2ccc(Cl)cc2Cl)c1	Sm TGR inh 8.9µM
O=C(N/N=C\c1cc(Br)c(Br)o1)c1cncc(Br)c1	none
Nc1c(Cl)ncnc1N/N=C/c1cccnc1	Sm TGR inh 50µM
Cn1c(N)c(C(=O)COC(=O)C2CCCCC2)c(=O)n(C)c1=O	none
O=C1C(=C2CCCCC2)SC(=S)N1Cc1ccco1	Sm TGR inh 20µM
O=C(NCCc1ccc(Cl)cc1)c1ccc(CS(=O)Cc2ccc(Cl)cc2)o1 (configuration not stated)	none
Cc1ccc2occ(CN3CCN(c4ccccc4)CC3)c(=O)c2c1	Sm TGR inh 25µM
Nc1cc2nc3ccccc3oc-2cc1=O	Sm TGR inh 15.8µM, RE007 growth inh 63.1µM
Cc1ccc(NC(=O)c2cc3ccccn3n2)cc1F	none (no result: LmPK inhibitor, RE007 growth inh)
Cc1ccc(-c2nc3ccccc3[nH]2)cc1NC(=O)/C=C/c1ccco1	Sm TGR inh 20µM
COc1ccccc1-c1n[nH]c(=S)n1Cc1ccccc1	TbPYK inhibitor inconclusive
CSc1cccc(CNC(=O)CC2C(=O)NCCN2CC(C)(C)C)c1 (configuration not stated)	Sm TGR inh 40µM
O=C(C1=C[C@@H](c2csc3ccccc23)C[C@@H](OCc2ccc(CO)cc2)O1)N1CCN(Cc2ccccc2)CC1	Sm TGR inh 35µM
COc1ccc(Cc2c(-c3ccc(F)cc3)nc3c(C)cc(Br)cn23)c(C)c1	none (no result: LmPK inhibitor, Sm TGR inh)
CCOc1cccc2sc(NC(=O)CCS(=O)(=O)c3ccccc3)nc12	none
COc1cccc(NC(=O)c2ccccc2)c1	none (no result: LmPK inhibitor)
COC(=O)C(CC(=O)c1ccc(Br)cc1)n1cccn1 (configuration not stated)	Sm TGR inh 4.5µM, RE007 growth inh inconclusive
O=C(Cc1ccc(NC(=O)N2CCCCc3ccccc32)cc1)NCc1cccc(Br)c1	none (no result: LmPK inhibitor, RE007 growth inh)
CCNC(=S)Nc1ccc(Cc2ccncc2)cc1	none
CN1CCC(OC(=O)COc2ccc(Br)cc2)CC1	Sm TGR inh 20µM
Oc1c(C(Nc2ccccn2)c2cccnc2)cc(Cl)c2cccnc12 (configuration not stated)	Sm TGR inh 4.47µM, RE007 growth inh inconclusive
COC(=O)[C@]1(C)C[C@H]1[C@H](NP(=O)(c1ccccc1)c1ccccc1)c1ccccc1	none
Cc1nc2c(C(=O)NC(C)c3ccccc3)cnn2c(C)c1Cc1ccccc1 (configuration not stated)	none (no result: LmPK inhibitor, RE007 growth inh)
COC(=O)c1nc2n(n1)C(c1cc(OC)ccc1OC)C(C(=O)Nc1ccc(C)cc1C)=C(C)N2 (configuration not stated)	Sm TGR inh inconclusive (no result: LmPK inhibitor, RE007 growth inh)
COC(=O)CC1c2ccccc2C(Cc2ccc(OC)cc2)C(C)N1C(=O)OC (configuration not stated)	none (no result: TbPYK inhibitor, Sm TGR inh, RE007 growth inh)
C=CCOc1ccc(C(=O)Nc2ccccc2C(=O)NCc2cccnc2)cc1	Sm TGR inh 40µM
O=C(CSc1nnc(-c2cnccn2)n1Cc1ccco1)c1ccc2ccccc2c1	Sm TGR inh 25.1µM
O=Cc1coc2c(ccc3ccccc32)c1=O	Sm TGR inh 28.2µM (no result: TbPYK inhibitor, RE007 growth inh)
Cc1ccc(C)c(/C=C/C(=O)c2ccccc(=O)c2O)c1	Sm TGR inh 12.6µM, RE007 growth inh inconclusive
CCN(CCO)c1ccc(NC(=S)Nc2cccc(S(=O)(=O)N(C)C)c2)cc1	Sm TGR inh 40µM
O=C(COC(=O)Cc1ccccc1)Nc1ncc(Cl)cc1Cl	none
Fc1cccc2sc(Nc3nnc(-c4ccco4)o3)nc12	Sm TGR inh 39.8µM
Cc1ccc(CSCC(=O)N(C)CC(=O)Nc2ccc(Br)cc2C)cc1	Sm TGR inh 50.1µM (no result: LmPK inhibitor)
